# Test results taken from PMC11006913.
# Columns and labels:
# Assay in all cases: PBM; 200 nM protein, PBS
# Conditions in all cases: dsDNA, one strand shown
# HESX1 [1] = target: HESX1 (Homo sapiens, UniProt Q9UBX0 95-180, R165K)
# HESX1 [2] = target: HESX1 (Homo sapiens, UniProt Q9UBX0 95-180)
# HESX1 [3] = target: HESX1 (Homo sapiens, UniProt Q9UBX0 95-180, R109Q)
# HESX1 [4] = target: HESX1 (Homo sapiens, UniProt Q9UBX0 95-180, P111T)
# HESX1 [5] = target: HESX1 (Homo sapiens, UniProt Q9UBX0 95-180, F115L)
# ALX4 [6] = target: ALX4 (Homo sapiens, UniProt Q9H161 200-286, Q225E)
# MSX2 [7] = target: MSX2 (Homo sapiens, UniProt P35548 130-214, R199I)
# ALX1 [8] = target: ALX1 (Homo sapiens, UniProt Q15699 118-204, L144V)
# ALX1 [9] = target: ALX1 (Homo sapiens, UniProt Q15699 118-204, L144R)
# MSX2 [10] = target: MSX2 (Homo sapiens, UniProt P35548 130-214)
# PROP1 [11] = target: PROP1 (Homo sapiens, UniProt O75360 56-141)
# PROP1 [12] = target: PROP1 (Homo sapiens, UniProt O75360 56-141, R99H)
# ALX3 [13] = target: ALX3 (Homo sapiens, UniProt O95076 139-225, L168Q)
# ALX3 [14] = target: ALX3 (Homo sapiens, UniProt O95076 139-225, L168V)
# PROP1 [15] = target: PROP1 (Homo sapiens, UniProt O75360 56-141, F88S)
# MSX2 [16] = target: MSX2 (Homo sapiens, UniProt P35548 130-214, F161Y)
# ALX1 [17] = target: ALX1 (Homo sapiens, UniProt Q15699 118-204)
# ALX4 [18] = target: ALX4 (Homo sapiens, UniProt Q9H161 200-286)
# PRRX1 [19] = target: PRRX1 (Homo sapiens, UniProt P54821 80-166, F113S)
# PRRX1 [20] = target: PRRX1 (Homo sapiens, UniProt P54821 80-166)
# Chain of PRRX1 (Homo sapiens, UniProt P54821 80-166) (P54821 80-166): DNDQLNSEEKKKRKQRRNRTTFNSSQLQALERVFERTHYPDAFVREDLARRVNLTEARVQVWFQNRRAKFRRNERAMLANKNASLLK
# Chain of PROP1 (Homo sapiens, UniProt O75360 56-141, F88S) (O75360 56-141 F88S): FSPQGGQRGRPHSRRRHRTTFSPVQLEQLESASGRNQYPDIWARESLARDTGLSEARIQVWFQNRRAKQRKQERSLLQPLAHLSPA
# Chain of ALX3 (Homo sapiens, UniProt O95076 139-225, L168Q) (O95076 139-225 L168Q): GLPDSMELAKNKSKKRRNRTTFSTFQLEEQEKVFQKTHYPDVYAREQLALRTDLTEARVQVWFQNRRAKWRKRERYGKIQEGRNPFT
# Chain of ALX4 (Homo sapiens, UniProt Q9H161 200-286, Q225E) (Q9H161 200-286 Q225E): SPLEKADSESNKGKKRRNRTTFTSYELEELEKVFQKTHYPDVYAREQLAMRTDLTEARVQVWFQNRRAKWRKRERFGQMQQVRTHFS
# Chain of PROP1 (Homo sapiens, UniProt O75360 56-141, R99H) (O75360 56-141 R99H): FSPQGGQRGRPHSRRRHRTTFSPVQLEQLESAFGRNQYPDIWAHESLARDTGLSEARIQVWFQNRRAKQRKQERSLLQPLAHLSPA
# Chain of HESX1 (Homo sapiens, UniProt Q9UBX0 95-180, R165K) (Q9UBX0 95-180 R165K): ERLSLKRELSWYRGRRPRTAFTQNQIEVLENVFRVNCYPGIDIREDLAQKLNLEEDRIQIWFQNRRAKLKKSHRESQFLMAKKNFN
# Chain of PROP1 (Homo sapiens, UniProt O75360 56-141) (O75360 56-141): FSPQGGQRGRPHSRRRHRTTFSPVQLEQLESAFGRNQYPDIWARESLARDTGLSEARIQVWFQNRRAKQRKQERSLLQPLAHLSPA
# Chain of MSX2 (Homo sapiens, UniProt P35548 130-214, F161Y) (P35548 130-214 F161Y): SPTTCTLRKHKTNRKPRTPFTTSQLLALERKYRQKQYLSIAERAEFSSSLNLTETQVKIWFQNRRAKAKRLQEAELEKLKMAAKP
# Chain of HESX1 (Homo sapiens, UniProt Q9UBX0 95-180, F115L) (Q9UBX0 95-180 F115L): as the sequence (Q9UBX0 95-180 R165K) above, with F21L, K71R counted along it
# Chain of HESX1 (Homo sapiens, UniProt Q9UBX0 95-180, R109Q) (Q9UBX0 95-180 R109Q): as the sequence (Q9UBX0 95-180 R165K) above, with R15Q, K71R counted along it
# Chain of ALX1 (Homo sapiens, UniProt Q15699 118-204, L144R) (Q15699 118-204 L144R): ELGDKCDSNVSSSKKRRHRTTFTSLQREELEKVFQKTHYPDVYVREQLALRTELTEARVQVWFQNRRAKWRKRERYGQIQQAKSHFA
# Chain of HESX1 (Homo sapiens, UniProt Q9UBX0 95-180, P111T) (Q9UBX0 95-180 P111T): as the sequence (Q9UBX0 95-180 R165K) above, with P17T, K71R counted along it
# Chain of PRRX1 (Homo sapiens, UniProt P54821 80-166, F113S) (P54821 80-166 F113S): as the sequence (P54821 80-166) above, with F34S counted along it
# Chain of MSX2 (Homo sapiens, UniProt P35548 130-214, R199I) (P35548 130-214 R199I): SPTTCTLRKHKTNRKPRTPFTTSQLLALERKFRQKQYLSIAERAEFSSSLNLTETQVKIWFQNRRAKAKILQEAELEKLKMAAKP
# Chain of ALX4 (Homo sapiens, UniProt Q9H161 200-286) (Q9H161 200-286): as the sequence (Q9H161 200-286 Q225E) above, with E26Q counted along it
# Chain of ALX3 (Homo sapiens, UniProt O95076 139-225, L168V) (O95076 139-225 L168V): as the sequence (O95076 139-225 L168Q) above, with Q30V counted along it
# Chain of ALX1 (Homo sapiens, UniProt Q15699 118-204) (Q15699 118-204): as the sequence (Q15699 118-204 L144R) above, with R27L counted along it
# Chain of ALX1 (Homo sapiens, UniProt Q15699 118-204, L144V) (Q15699 118-204 L144V): as the sequence (Q15699 118-204 L144R) above, with R27V counted along it
# Chain of HESX1 (Homo sapiens, UniProt Q9UBX0 95-180) (Q9UBX0 95-180): as the sequence (Q9UBX0 95-180 R165K) above, with K71R counted along it
# Chain of MSX2 (Homo sapiens, UniProt P35548 130-214) (P35548 130-214): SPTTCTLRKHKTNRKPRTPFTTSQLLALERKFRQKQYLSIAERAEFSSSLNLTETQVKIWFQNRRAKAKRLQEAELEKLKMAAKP
Sequence,binding signal (HESX1 [1]),binding signal (HESX1 [2]),binding signal (HESX1 [3]),binding signal (HESX1 [4]),binding signal (HESX1 [5]),binding signal (ALX4 [6]),binding signal (MSX2 [7]),binding signal (ALX1 [8]),binding signal (ALX1 [9]),binding signal (MSX2 [10]),binding signal (PROP1 [11]),binding signal (PROP1 [12]),binding signal (ALX3 [13]),binding signal (ALX3 [14]),binding signal (PROP1 [15]),binding signal (MSX2 [16]),binding signal (ALX1 [17]),binding signal (ALX4 [18]),binding signal (PRRX1 [19]),binding signal (PRRX1 [20])
CCGAGCGG,"6.41 upbm affinity estimate (log intensity, higher = more binding, comparable within an allelic series)","6.46 upbm affinity estimate (log intensity, higher = more binding, comparable within an allelic series)","6.48 upbm affinity estimate (log intensity, higher = more binding, comparable within an allelic series)","6.49 upbm affinity estimate (log intensity, higher = more binding, comparable within an allelic series)","6.36 upbm affinity estimate (log intensity, higher = more binding, comparable within an allelic series)",–,–,–,–,–,–,–,–,–,–,–,–,–,–,–
CAATTAGG,"12.5 upbm affinity estimate (log intensity, higher = more binding, comparable within an allelic series)","12.7 upbm affinity estimate (log intensity, higher = more binding, comparable within an allelic series)","9.39 upbm affinity estimate (log intensity, higher = more binding, comparable within an allelic series)","11.2 upbm affinity estimate (log intensity, higher = more binding, comparable within an allelic series)","7.73 upbm affinity estimate (log intensity, higher = more binding, comparable within an allelic series)","12.8 upbm affinity estimate (log intensity, higher = more binding, comparable within an allelic series)","12.7 upbm affinity estimate (log intensity, higher = more binding, comparable within an allelic series)","11.5 upbm affinity estimate (log intensity, higher = more binding, comparable within an allelic series)","10.9 upbm affinity estimate (log intensity, higher = more binding, comparable within an allelic series)","13.8 upbm affinity estimate (log intensity, higher = more binding, comparable within an allelic series)","11.3 upbm affinity estimate (log intensity, higher = more binding, comparable within an allelic series)","11.5 upbm affinity estimate (log intensity, higher = more binding, comparable within an allelic series)","10.4 upbm affinity estimate (log intensity, higher = more binding, comparable within an allelic series)","9.81 upbm affinity estimate (log intensity, higher = more binding, comparable within an allelic series)","7.6 upbm affinity estimate (log intensity, higher = more binding, comparable within an allelic series)","13.4 upbm affinity estimate (log intensity, higher = more binding, comparable within an allelic series)","12.1 upbm affinity estimate (log intensity, higher = more binding, comparable within an allelic series)",–,–,–
ACAATTAG,"11.8 upbm affinity estimate (log intensity, higher = more binding, comparable within an allelic series)","12.1 upbm affinity estimate (log intensity, higher = more binding, comparable within an allelic series)","8.66 upbm affinity estimate (log intensity, higher = more binding, comparable within an allelic series)","10.4 upbm affinity estimate (log intensity, higher = more binding, comparable within an allelic series)","7.42 upbm affinity estimate (log intensity, higher = more binding, comparable within an allelic series)",–,"12.6 upbm affinity estimate (log intensity, higher = more binding, comparable within an allelic series)","11.2 upbm affinity estimate (log intensity, higher = more binding, comparable within an allelic series)","10.8 upbm affinity estimate (log intensity, higher = more binding, comparable within an allelic series)","13.7 upbm affinity estimate (log intensity, higher = more binding, comparable within an allelic series)","11.1 upbm affinity estimate (log intensity, higher = more binding, comparable within an allelic series)","11 upbm affinity estimate (log intensity, higher = more binding, comparable within an allelic series)",–,–,"7.51 upbm affinity estimate (log intensity, higher = more binding, comparable within an allelic series)","13.3 upbm affinity estimate (log intensity, higher = more binding, comparable within an allelic series)","12 upbm affinity estimate (log intensity, higher = more binding, comparable within an allelic series)",–,–,–
AATTATAA,"11.6 upbm affinity estimate (log intensity, higher = more binding, comparable within an allelic series)","11.7 upbm affinity estimate (log intensity, higher = more binding, comparable within an allelic series)","8.29 upbm affinity estimate (log intensity, higher = more binding, comparable within an allelic series)","10.4 upbm affinity estimate (log intensity, higher = more binding, comparable within an allelic series)","7.89 upbm affinity estimate (log intensity, higher = more binding, comparable within an allelic series)","13.1 upbm affinity estimate (log intensity, higher = more binding, comparable within an allelic series)","12.4 upbm affinity estimate (log intensity, higher = more binding, comparable within an allelic series)","11.5 upbm affinity estimate (log intensity, higher = more binding, comparable within an allelic series)","11.2 upbm affinity estimate (log intensity, higher = more binding, comparable within an allelic series)","13.4 upbm affinity estimate (log intensity, higher = more binding, comparable within an allelic series)","11 upbm affinity estimate (log intensity, higher = more binding, comparable within an allelic series)","10.8 upbm affinity estimate (log intensity, higher = more binding, comparable within an allelic series)","10.4 upbm affinity estimate (log intensity, higher = more binding, comparable within an allelic series)","9.95 upbm affinity estimate (log intensity, higher = more binding, comparable within an allelic series)","7.93 upbm affinity estimate (log intensity, higher = more binding, comparable within an allelic series)","13 upbm affinity estimate (log intensity, higher = more binding, comparable within an allelic series)","12.1 upbm affinity estimate (log intensity, higher = more binding, comparable within an allelic series)","13.7 upbm affinity estimate (log intensity, higher = more binding, comparable within an allelic series)","11.4 upbm affinity estimate (log intensity, higher = more binding, comparable within an allelic series)","13.3 upbm affinity estimate (log intensity, higher = more binding, comparable within an allelic series)"
AATTAGAT,"11.3 upbm affinity estimate (log intensity, higher = more binding, comparable within an allelic series)","11.4 upbm affinity estimate (log intensity, higher = more binding, comparable within an allelic series)","8.52 upbm affinity estimate (log intensity, higher = more binding, comparable within an allelic series)","10.1 upbm affinity estimate (log intensity, higher = more binding, comparable within an allelic series)","7.63 upbm affinity estimate (log intensity, higher = more binding, comparable within an allelic series)","12.6 upbm affinity estimate (log intensity, higher = more binding, comparable within an allelic series)",–,"11.6 upbm affinity estimate (log intensity, higher = more binding, comparable within an allelic series)","11.1 upbm affinity estimate (log intensity, higher = more binding, comparable within an allelic series)",–,"11.5 upbm affinity estimate (log intensity, higher = more binding, comparable within an allelic series)","10.9 upbm affinity estimate (log intensity, higher = more binding, comparable within an allelic series)","10.2 upbm affinity estimate (log intensity, higher = more binding, comparable within an allelic series)","9.67 upbm affinity estimate (log intensity, higher = more binding, comparable within an allelic series)","7.72 upbm affinity estimate (log intensity, higher = more binding, comparable within an allelic series)",–,"12.2 upbm affinity estimate (log intensity, higher = more binding, comparable within an allelic series)","13.7 upbm affinity estimate (log intensity, higher = more binding, comparable within an allelic series)","11.1 upbm affinity estimate (log intensity, higher = more binding, comparable within an allelic series)","13.3 upbm affinity estimate (log intensity, higher = more binding, comparable within an allelic series)"
AATTAGCA,"11.6 upbm affinity estimate (log intensity, higher = more binding, comparable within an allelic series)","11.6 upbm affinity estimate (log intensity, higher = more binding, comparable within an allelic series)","8.94 upbm affinity estimate (log intensity, higher = more binding, comparable within an allelic series)","10.4 upbm affinity estimate (log intensity, higher = more binding, comparable within an allelic series)","7.45 upbm affinity estimate (log intensity, higher = more binding, comparable within an allelic series)","12.7 upbm affinity estimate (log intensity, higher = more binding, comparable within an allelic series)","12.2 upbm affinity estimate (log intensity, higher = more binding, comparable within an allelic series)","11.5 upbm affinity estimate (log intensity, higher = more binding, comparable within an allelic series)","11.1 upbm affinity estimate (log intensity, higher = more binding, comparable within an allelic series)",–,"11.1 upbm affinity estimate (log intensity, higher = more binding, comparable within an allelic series)","10.9 upbm affinity estimate (log intensity, higher = more binding, comparable within an allelic series)","10.3 upbm affinity estimate (log intensity, higher = more binding, comparable within an allelic series)","9.83 upbm affinity estimate (log intensity, higher = more binding, comparable within an allelic series)","7.78 upbm affinity estimate (log intensity, higher = more binding, comparable within an allelic series)",–,"12.2 upbm affinity estimate (log intensity, higher = more binding, comparable within an allelic series)","13.6 upbm affinity estimate (log intensity, higher = more binding, comparable within an allelic series)","11 upbm affinity estimate (log intensity, higher = more binding, comparable within an allelic series)","13.2 upbm affinity estimate (log intensity, higher = more binding, comparable within an allelic series)"
GACAATTA,"11.7 upbm affinity estimate (log intensity, higher = more binding, comparable within an allelic series)","12 upbm affinity estimate (log intensity, higher = more binding, comparable within an allelic series)","8.59 upbm affinity estimate (log intensity, higher = more binding, comparable within an allelic series)","10.4 upbm affinity estimate (log intensity, higher = more binding, comparable within an allelic series)","7.41 upbm affinity estimate (log intensity, higher = more binding, comparable within an allelic series)",–,"12.7 upbm affinity estimate (log intensity, higher = more binding, comparable within an allelic series)",–,–,"13.8 upbm affinity estimate (log intensity, higher = more binding, comparable within an allelic series)",–,"10.8 upbm affinity estimate (log intensity, higher = more binding, comparable within an allelic series)",–,–,–,"13.4 upbm affinity estimate (log intensity, higher = more binding, comparable within an allelic series)",–,–,"11 upbm affinity estimate (log intensity, higher = more binding, comparable within an allelic series)","13.2 upbm affinity estimate (log intensity, higher = more binding, comparable within an allelic series)"
GCCAGCGA,"6.34 upbm affinity estimate (log intensity, higher = more binding, comparable within an allelic series)","6.55 upbm affinity estimate (log intensity, higher = more binding, comparable within an allelic series)","6.49 upbm affinity estimate (log intensity, higher = more binding, comparable within an allelic series)","6.48 upbm affinity estimate (log intensity, higher = more binding, comparable within an allelic series)","6.56 upbm affinity estimate (log intensity, higher = more binding, comparable within an allelic series)",–,–,–,–,–,–,–,–,–,–,–,–,–,–,–
